One may read the Inhibition as the drop in the measured response relative to a control, in per cent.

The subject of the first assay is Plasmodium falciparum. In words: GSK_TCMDC: Inhibition of Plasmodium falciparum 3D7 in whole red blood cells, using parasite LDH activity as an index of growth. Test compounds present at 2uM. Type of assay: functional.
`Cl.Nc1ncc(Cc2cc(Cl)c(N)c3ncccc23)c(N)n1` registered an Inhibition of 89%.
The compound `CC1=C(C(=O)Nc2cc3cn[nH]c3cc2F)C(c2cccc(O)c2F)CC(=O)N1` (centres undefined) yielded an Inhibition of 97%.
Same read-out and setting: with `Clc1ccc(CNc2nc(NCCc3c[nH]cn3)nc(N3CCCC4CCCCC43)n2)cc1` (centres undefined) the figure was 100%; with `CC(=O)Nc1ccc(S(=O)(=O)N(Cc2cccc(Oc3ccccc3)c2)C2CCN(C/C=C(\C)CCC=C(C)C)CC2)cc1`, 100%; with `CCN(CCCN1CCCCC1)c1cc(C)nc(Nc2cccc(OC(F)(F)F)c2)n1.O=C(O)C(F)(F)F`, 100%.

A further assay concerns Plasmodium falciparum. In words: GSK_TCMDC: Inhibition of Plasmodium falciparum Dd2 in whole red blood cells, using parasite LDH activity as an index of growth. Test compounds present at 2uM. Format: functional.
`CS(=O)(=O)n1c(CN2CCN(c3ncc(C(F)(F)F)cc3Cl)CC2)nc2ccccc21`: the Inhibition is on record as 59%.
`Br.C=CCNC(CCCCC)c1ccc(OCCOc2ccc(C(CCCCC)NCC=C)cc2)cc1` (centres undefined) showed an Inhibition of 48%.
On the same count and under the same terms, the same measure for `CCN(CC)CCCN(C(=O)Nc1c(Cl)cncc1Cl)c1nc(-c2ccc(F)cc2)cs1`: 93%.
On the same count and under the same terms, with `CC(C)(C)NCc1cc(Nc2ccnc3cc(Cl)ccc23)ccc1F` the figure was 100%.
Consider `Cc1cc2c(cc1C(F)(F)F)N(C(=O)Nc1cc(OCCN(C(C)C)C(C)C)cc(C(F)(F)F)c1)CC2.Cl`, for which the Inhibition turned out to be 86%.
Still for that read-out and setting: the same measure for `CN1CCC(c2c[nH]c3ccc(NC(=O)Nc4ccc(-c5ccncc5)c(Cl)c4Cl)cc23)CC1`: 19%; for `Cc1cc(NCC2CCN(CC3CCCCC3)C2)nc(Nc2ccc(Cl)cc2)n1` (centres undefined): 74%; for `O=C(Nc1ccc(Br)cc1)N(CCN1CCOCC1)CC(O)COc1ccc(Cl)c(F)c1.O=C(O)C(F)(F)F` (centres undefined): 30%.
Consider `Cc1ccc(CNC(=O)[C@H](Cc2ccccc2)Nc2cc(C)nc(NCCc3ccc(F)cc3)n2)cc1.O=C(O)C(F)(F)F`, for which the Inhibition is 22%.

The values above are taken from ChEMBL document CHEMBL1157539, “Thousands of chemical starting points for antimalarial lead identification” (Nature, 2010).
